High-throughput results as filed in PubChem BioAssay.
KLF5 inhibitor – suppresses KLF5 promoter-driven expression. DLD-1 KLF5 promoter-luciferase reporter, luminescence. inhibition, % at 5 µM. hit rate 0.23% among 290,000. AID 1700;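 active = inhibition above a per-plate limit of that plate's mean compound inhibition plus 3 SD, cut at about 60% in these data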;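 note: 0% = DMSO wells and 100% = LY294002 at 200 µM; higher means less KLF5 promoter-driven luciferase light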
ANO1 block – blocks the mouse calcium-activated chloride channel TMEM16A | normalized B-score (activity score, 25-100; higher = stronger inhibition) at 10 µM | hit rate 1.2% among 310,000 | HEK293 TMEM16A/YFP iodide influx fluorescence, ionomycin;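 active = ratio plate-corrected score three or more library SD toward inhibition, starting fluorescence score within five deviations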;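 note: score derived from kinetic fluorescence span divided by baseline fluorescence per well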
Target sequence (Q8BHY3 whole entry, looked up): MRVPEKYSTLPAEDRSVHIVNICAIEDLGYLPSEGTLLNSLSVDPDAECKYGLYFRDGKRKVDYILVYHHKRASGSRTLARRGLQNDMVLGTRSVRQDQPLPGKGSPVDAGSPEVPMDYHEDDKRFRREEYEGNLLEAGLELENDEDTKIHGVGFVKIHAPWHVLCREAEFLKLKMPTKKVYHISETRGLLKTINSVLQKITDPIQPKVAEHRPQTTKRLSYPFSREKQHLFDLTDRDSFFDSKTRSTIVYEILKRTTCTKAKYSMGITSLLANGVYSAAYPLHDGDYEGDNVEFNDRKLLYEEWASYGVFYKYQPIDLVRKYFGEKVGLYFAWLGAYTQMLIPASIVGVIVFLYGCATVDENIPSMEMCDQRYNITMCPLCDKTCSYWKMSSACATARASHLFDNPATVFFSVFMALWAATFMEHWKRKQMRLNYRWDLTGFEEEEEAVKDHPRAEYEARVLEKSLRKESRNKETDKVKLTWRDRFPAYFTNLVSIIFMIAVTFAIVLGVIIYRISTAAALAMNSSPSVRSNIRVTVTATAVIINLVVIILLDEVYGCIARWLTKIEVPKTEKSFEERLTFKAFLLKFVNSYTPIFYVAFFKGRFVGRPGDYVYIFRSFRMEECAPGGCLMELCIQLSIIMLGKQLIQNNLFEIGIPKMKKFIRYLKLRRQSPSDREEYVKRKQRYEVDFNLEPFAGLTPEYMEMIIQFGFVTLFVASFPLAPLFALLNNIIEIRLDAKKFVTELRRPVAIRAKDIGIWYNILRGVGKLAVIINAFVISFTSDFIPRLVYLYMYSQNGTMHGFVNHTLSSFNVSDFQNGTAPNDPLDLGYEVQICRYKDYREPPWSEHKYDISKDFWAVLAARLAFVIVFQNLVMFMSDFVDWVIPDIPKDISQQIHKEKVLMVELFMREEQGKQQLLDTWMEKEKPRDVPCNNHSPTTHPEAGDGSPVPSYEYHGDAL
Jurkat NFkB inh – inhibitors of the PMA/ionomycin-induced NF-kB reporter in Jurkat cells; inhibition, % at 4 µM; PMA/ionomycin-induced NF-kB luciferase reporter, luminescence; hit rate 0.53% among 330,000; in the data active = inhibition above about 50%
697 NFkB inh – lowers PMA/ionomycin-induced NF-kB signal in 697 B cells. inhibition, % at 4 µM. 697 B-cell NF-kB luciferase reporter, 16 h. hit rate 0.33% among 330,000; in the data active = inhibition above about 35%
aSyn UTR inh – MLPCN primary screen, SNCA 5' untranslated region; hit rate 0.82% among 300,000; AID 1813; alpha-synuclein 5'UTR reporter, inhibitor activity; inhibition, % (tested at 7.5 µM); in the data active = inhibition above about 60%;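 note: H4 neuroglioblastoma cells stably carrying SNCA 5'UTR luciferase fusion; 0% = DMSO wells and 100% = positive control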
TMEM16A act – activators or potentiators of mouse TMEM16A chloride channel; hit rate 0.3% among 340,000; AID 623877; B-score at 10 µM; HEK293 TMEM16A/YFP-H148Q/I152L, iodide quench fluorescence; hits give low values;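 active = fluorescence-ratio B-score plate-corrected deviation score at least 3 library SD below zero, with starting fluorescence score within 5 deviations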;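 note: channel opened by trigger with iodide after compound preincubation; score built on the fluorescence ratio of max minus min over baseline; more negative score means more quench and so TMEM16A activation or potentiation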
Starred values were filed as active, the others as inactive; i = inactive; · = no result given. A selection: hits, their analogues and other compounds. The true share with any hit is near 2.5%.

SMILES	KLF5 inhibitor	ANO1 block	Jurkat NFkB inh	697 NFkB inh	aSyn UTR inh	TMEM16A act
CCCCCc1nc2sc3c(c2c(=O)n1NC(=O)c1ccc([N+](=O)[O-])cc1)CC(C)(C)OC3	11.5	25*	3.6	3.3	-18.9	i
O=C(CSc1nccc(=O)[nH]1)Nc1cc(C(F)(F)F)ccc1N1CCOCC1	2.7	i	-16.1	-15.3	4.1	i
CCCNC(=O)Cn1c(=O)oc2cc(S(=O)(=O)N3CC(C)CC(C)C3)ccc21 (stereo unspecified)	7.6	i	12.6	4.5	8.2	-40.8*
CCCn1c(C)cc(C(=O)COc2ccc(C)nc2[N+](=O)[O-])c1C	-10.2	i	-3.0	-7.5	-5.2	i
O=C(O)CC1=C(O)C(=O)N(c2ccccc2)C1c1ccc(Br)cc1 (stereo unspecified)	-2.9	i	16.1	19.4	1.5	-12.8*
Cc1cc(C)c(C(=O)OCC(=O)Nc2cccc(S(=O)(=O)N3CCCCC3)c2)c(C)c1	·	i	22.2	-8.7	3.1	i
NC(=O)Cc1ccc(C(=O)CSc2nnc(-c3ccncc3)n2C2CC2)s1	·	·	2.9	8.2	·	i
COc1ccc(N(/N=C2\Sc3ccccc3C2=O)C(C)=O)cc1	-200.6	·	·	·	-142.7	i
Cc1cccc2sc(NNC(=O)c3ccc(S(=O)(=O)N4CCCC(C)C4)cc3)nc12 (stereo unspecified)	18.9	25*	·	·	77.6*	i
Cc1ccc(NS(=O)(=O)c2cc([N+](=O)[O-])ccc2NNC(=S)Nc2cc(C)ccc2C)c(C)c1	14.7	100*	10.9	-7.5	7.5	i
O=Cc1s/c(=N\S(=O)(=O)c2ccccc2)n(CCCCl)c1Cl	-39.8	·	·	·	69.8*	i
CCCCn1c(N)c(N(CCOC)C(=O)c2cc(S(=O)(=O)N3CCCCC3)ccc2C)c(=O)[nH]c1=O	·	i	14.3	20.9	1.4	i
Cc1ccc2[nH]c3c(c2c1)CCCC3C(N)=O (stereo unspecified)	-36.9	i	-3.9	17.0	-25.4	i
Cc1ccc(C#N)c(SCc2nnc(-c3ccc(Cl)cc3)o2)n1	-71.7	i	17.3	-195.4	89.7*	i
Cc1cc(S(=O)(=O)N2c3ccc(F)cc3CCC2C)ccc1-n1cnnn1 (stereo unspecified)	-16.5	i	12.1	-7.5	2.8	i
Cc1c(C(=O)NCc2cccnc2)sc2nc(-c3ccccc3)cn12	-2.9	i	-6.7	-13.5	-31.1	i
COC(=O)c1ccc(Nc2cc(C)nc3ccccc23)cc1	18.7	i	39.8	-32.9	64.7*	i
O=C1NN(c2ccccc2)C(=O)/C1=C\c1ccccc1OCC(=O)N1CCOCC1	-22.3	25*	10.0	8.1	9.5	i
CCCCCN=Cc1c(C)[nH]n(-c2nc3ccccc3s2)c1=O	-38.9	i	8.3	-58.9	62.5*	i
O=C1OCCC1Sc1nnc(-c2ccc(Cl)cc2Cl)o1 (stereo unspecified)	31.2	25*	23.8	34.8	89.5*	i
Cc1ccc(-n2cccc2/C=C2/C(=N)N3C(=NC2=O)SN=C3S(C)(=O)=O)cc1	-2.8	i	9.2	9.9	20.8	i
O=C(Nc1ccccc1Cl)c1ccc(COc2ccc3c(c2)CCC3)cc1	-53.0	i	-10.6	-109.0	5.9	-7.43*
CCOC(=O)NNC1CC(=O)N(c2ccc(OC)cc2)C1=O (stereo unspecified)	-20.2	100*	-4.1	-1.4	-13.8	i
CS/C(=N\S(=O)(=O)c1cccs1)NC(=O)CSc1nc2ccccc2s1	23.1	100*	-8.7	2.0	40.0	i
COc1ccc(O[C@H]2C=C[C@@H](c3ccccc3)O[C@@H]2COC(=O)CC/C(C)=N/OC[C@@H](O)COCc2ccco2)cc1	-19.0	25*	10.0	2.9	6.4	·
SMILES	KLF5 inhibitor	ANO1 block	Jurkat NFkB inh	697 NFkB inh	aSyn UTR inh	TMEM16A act
Cc1cc(S(=O)(=O)N2CCOCC2)ccc1OCC(=O)Nc1ccccc1F	-16.3	i	11.1	15.2	-14.7	i
Cc1noc(C)c1C(=O)NNc1ccc(C(C)C)cc1	-6.5	i	8.0	-15.5	4.0	i
CCN(C(=O)CSc1nc(C)nc2sc(C)c(C)c12)c1ccc(F)cc1	·	·	-1.5	-6.2	·	-41.3*
CCC/C(O)=C1\C(=O)CC(c2ccccc2)CC1=NCCc1c(C)[nH]c2ccccc12 (stereo unspecified)	13.3	i	1.4	14.5	25.9	i
O=C(NCc1ccco1)c1ccccc1NS(=O)(=O)c1cccs1	9.2	i	3.2	13.1	·	i
c1ccc(-c2ccc3c(c2)NCCN3)cc1	-41.5	i	-12.1	-4.3	-113.4	i
CCOc1ccccc1NC(=O)c1nc(S(=O)(=O)Cc2cccc(C)c2)ncc1Cl	27.9	i	15.8	-74.8	88.0*	i
O=C(Cn1ncc(Cl)c(Cl)c1=O)N1CCc2ccccc21	4.3	·	·	·	134.7*	i
O=C(COC(=O)c1n[nH]c2ccccc12)NC1CCCCC1	·	·	-2.3	7.3	·	i
COC(=O)c1cccc(NC(=O)CSc2nnc(C3CC3)n2C)c1	-15.6	i	9.1	3.3	-7.1	i
COc1ccc(NC(=O)c2[nH]c(C)c(C(C)=O)c2C)cc1	-58.9	i	-52.5	-25.6	-193.5	i
COC(=O)c1ccc(CSc2nc(-c3ccccc3)cs2)o1	-29.6	25*	-18.0	-20.0	-18.5	i
Cc1cccc(C(=O)NC(=S)Nc2c(C)n(C)n(-c3ccccc3)c2=O)c1	-7.2	i	·	·	14.0	i
Cc1nc2ccccc2c(=O)n1/N=C/c1c(O)ccc2oc3c(c12)CCCC3	-32.0	i	22.1	5.6	85.7*	i
COc1ccc(-c2cc3c(nn2)-c2ccccc2C3=O)cc1	-96.5	i	18.5	-86.1	98.4*	i
c1ccc(-[n+]2nc(Nc3cccc4ccccc34)sc2-c2c3ccccc3cc3ccccc23)cc1	·	i	25.7	-1.5	·	i
COc1ccc(-c2csc(NC(=O)c3ccccc3F)n2)cc1	-24.0	i	1.0	-2.0	-49.5	i
CCN(CC)c1ccc(S(=O)(=O)N2CCCCC2)cc1NC(=O)C1CCC1	·	i	-9.0	5.5	-16.9	i
COc1ccccc1NC(=O)[C@@H]1CCCN1S(=O)(=O)c1ccc(Cl)cc1	·	·	1.9	-1.6	·	i
C=CCN1C(=O)N(CC=C)c2cccc3cccc1c23	-38.1	i	8.6	-7.3	4.3	i
NC(=O)COC(=O)c1ccccc1OCc1ccc(Cl)cc1	-11.4	i	-15.1	-15.9	-4.1	-25.4*
c1ccc(OCc2nc3ccccc3s2)cc1	-97.3	i	-148.2	-169.4	-122.9	i
